36 sequences from PMC5892938, “SARNAclust: Semi-automatic detection of RNA protein binding motifs from immunoprecipitation data” can be followed below.

The full ranking holds about 11,000 sequences; the median of “log2 fold change” is about 0.00022, and the highest 2% start at about 0.34. The list shows a part of the results.

This experiment concerns the target GST-SBP-SLBP (stem-loop binding protein) (Homo sapiens, UniProt Q14493 1-270). In words: targeted RNA Bind-n-Seq; RBNS binding buffer: 25 mM Tris pH 7.5, 150 mM KCl, 3 mM MgCl2, 0.1% Tween, 0.5 mg/mL BSA, 1 mM DTT; 27 nM protein, 750 pM RNA pool; temperature not stated; high values mean tight binding. The following applies: protein: recombinant; tags: N-terminal GST and SBP (pGEX6P1-SBP); structured_RNA. A digest of the protocol: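 The GST-SBP-tagged protein was expressed in Rosetta(DE3) pLysS E. coli, glutathione-purified and incubated at 27 nM with 750 pM of a designed, T7-transcribed RNA oligo pool in RBNS binding buffer. Bound RNA was reverse transcribed with a 10-nucleotide barcoded primer, PCR-amplified and sequenced on a MiSeq with 200-cycle paired-end reads. Reads were joined with FLASH, aligned with HISAT2 and collapsed by barcode. The binding signal is the DEseq log2 fold change of read counts per sequence.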
Turning to “GGUCACGUCUCAAUCAACUCCAAAGAGGGGGGGAAAACCCCUUUGCCCUCCAAUUCAACAGCUCGCAGUCAAG”, the binding signal came out at 0.304 ± 0.412 log2 fold change.
In the case of “GGUCACGUCUCAAUCAACUCCAAAGAGGGGGGGAAAACCCCUUUGCCCUCGAAAUCAACAGCUCGCAGUCAAG” it was 0.347 ± 0.378 log2 fold change; in that of “GGUCACGUCUCAAUCAACUCCAAAGAGGGGGGGAAAACCCCUUUGCCCUCAUUCUCAACAGCUCGCAGUCAAG”, 0.342 ± 0.438 log2 fold change.
For “GGUCACGUCUCAAUCAACUCCAAAGAGGGGGGGAAAACCCCUUUGCCCUCAAUAUCAACAGCUCGCAGUCAAG”, the binding signal stood at 0.359 ± 0.439 log2 fold change.
In the case of “GGUCACGUCUCAAUCAACUCUCAAGAGGGGGGGAAAACCCCUUUGCCCUCCAAAUCAACAGCUCGCAGUCAAG” it was 0.327 ± 0.445 log2 fold change; in that of “GGUCACGUCUCAAUCAACUCUCUAGAGGGGGGGAAAACCCCUUUGCCCUCAUCCUCAACAGCUCGCAGUCAAG”, 0.441 ± 0.424 log2 fold change; in that of “GGUCACGUCUCAAUCAACUCUCUAGAGGGGGGGAAAACCCCUUUGCCCUCGUCAUCAACAGCUCGCAGUCAAG”, 0.374 ± 0.381 log2 fold change.
To “GGUCACGUCUCAAUCAACUCUCUCGAGGGGGGGAAAACCCCUUUGCCCUCAAAAUCAACAGCUCGCAGUCAAG” belongs 0.354 ± 0.38 log2 fold change.
In the case of “GGUCACGUCUCAAUCAACUCUCUCGAGGGGGGGAAAACCCCUUUGCCCUCAACAUCAACAGCUCGCAGUCAAG” it was 0.307 ± 0.399 log2 fold change; in that of “GGUCACGUCUCAAUCAACUCACAAGAGGGGGGGAAAACCCCUUUGCCCUCAUCCUCAACAGCUCGCAGUCAAG”, 0.34 ± 0.422 log2 fold change.
For the sequence “GGUCACGUCUCAAUCAACUCUCUAGAGGGGGGGAAAACCCCUUUGCCCUCGAAAUCAACAGCUCGCAGUCAAG”, the binding signal was found to be 0.342 ± 0.443 log2 fold change.
For “GGUCACGUCUCAAUCAACUCAUUCGAGGGGGGGAAAACCCCUUUGCCCUCAUCAUCAACAGCUCGCAGUCAAG”, the binding signal was found to be 0.363 ± 0.407 log2 fold change.
In the case of “GGUCACGUCUCAAUCAACUCUCUAGAGGGGGGGAAAACCCCUUUGCCCUCCGUUUCAACAGCUCGCAGUCAAG”, the binding signal came out at 0.354 ± 0.438 log2 fold change.
Turning to “GGUCACGUCUCAAUCAACUCCUAAGAGGGGGGGAAAACCCCUUUACCCUCACUAUCAACAGCUCGCAGUCAAG”, the binding signal stood at 0.433 ± 0.43 log2 fold change.
To “GGUCACGUCUCAAUCAACUCCUAAGAGGGGGGGAAAACCCCUUUACCCUCAAUCUCAACAGCUCGCAGUCAAG” belongs 0.429 ± 0.444 log2 fold change; to “GGUCACGUCUCAAUCAACUCCUAAGAGGGGGGGAAAACCCCUUUACCCUCGUCCUCAACAGCUCGCAGUCAAG”, 0.382 ± 0.439 log2 fold change; to “GGUCACGUCUCAAUCAACUCCUAAGAGGGGGGGAAAACCCCUUUACCCUCCGCAUCAACAGCUCGCAGUCAAG”, 0.313 ± 0.425 log2 fold change.
“GGUCACGUCUCAAUCAACUCUUUAGAGGGGGGGAAAACCCCUUUGCCCUCAACUUCAACAGCUCGCAGUCAAG”: the binding signal stood at 0.318 ± 0.415 log2 fold change.
Regarding “GGUCACGUCUCAAUCAACUCUAUAGAGGGGGGGAAAACCCCUUUGCCCUCGAAUUCAACAGCUCGCAGUCAAG”, the binding signal is 0.377 ± 0.432 log2 fold change.
Regarding “GGUCACGUCUCAAUCAACUCCUUAGAGGGGGGGAAAACCCCUUUGCCCUCGAAUUCAACAGCUCGCAGUCAAG”, the binding signal was 0.379 ± 0.448 log2 fold change.
As to “GGUCACGUCUCAAUCAACUCUUUAGAGGGGGGGAAAACCCCUUUGCCCUCGAAUUCAACAGCUCGCAGUCAAG”, the binding signal was 0.388 ± 0.441 log2 fold change.
In the case of “GGUCACGUCUCAAUCAACUCAUAAGAGGGGGGGAAAACCCCUUUGCCCUCAAUCUCAACAGCUCGCAGUCAAG” it was 0.373 ± 0.408 log2 fold change.
In the case of “GGUCACGUCUCAAUCAACUCUCAAGAGGGGGGGAAAACCCCUUUGCCCUCGUAAUCAACAGCUCGCAGUCAAG” it was 0.452 ± 0.411 log2 fold change; in that of “GGUCACGUCUCAAUCAACUCUCACGAGGGGGGGAAAACCCCUUUGCCCUCAAUUUCAACAGCUCGCAGUCAAG”, 0.305 ± 0.454 log2 fold change.
In the case of “GGUCACGUCUCAAUCAACUCAAAAGAGGGGGGGAAAACCCCUUUGCCCUCACAAUCAACAGCUCGCAGUCAAG” it was 0.31 ± 0.383 log2 fold change; in that of “GGUCACGUCUCAAUCAACUCUCACGAGGGGGGGAAAACCCCUUUGCCCUCACUUUCAACAGCUCGCAGUCAAG”, 0.351 ± 0.41 log2 fold change.
On to “GGUCACGUCUCAAUCAACUCAAAAGAGGGGGGGAAAACCCCUUUGCCCUCACUUUCAACAGCUCGCAGUCAAG”, for which the binding signal was 0.573 ± 0.412 log2 fold change.
In the case of “GGUCACGUCUCAAUCAACUCUCAAGAGGGGGGGAAAACCCCUUUGCCCUCAACAUCAACAGCUCGCAGUCAAG”, the binding signal is 0.531 ± 0.415 log2 fold change.
To “GGUCACGUCUCAAUCAACUCUCAAGAGGGGGGGAAAACCCCUUUGCCCUCACUUUCAACAGCUCGCAGUCAAG” belongs 0.453 ± 0.436 log2 fold change.
In the case of “GGUCACGUCUCAAUCAACUCUCAAGAGGGGGGGAAAACCCCUUUGCCCUCCAUGUCAACAGCUCGCAGUCAAG” it was 0.411 ± 0.415 log2 fold change; in that of “GGUCACGUCUCAAUCAACUCACACGAGGGGGGGAAAACCCCUUUGCCCUCAACAUCAACAGCUCGCAGUCAAG”, 0.529 ± 0.425 log2 fold change; in that of “GGUCACGUCUCAAUCAACUCCUAAGAGGGGGGGAAAACCCCUUUGCCCUCACUUUCAACAGCUCGCAGUCAAG”, 0.38 ± 0.429 log2 fold change.
With “GGUCACGUCUCAAUCAACUCUAAAGAGGGGGGGAAAACCCCUUUGCCCUCACUUUCAACAGCUCGCAGUCAAG”, the binding signal was determined as 0.415 ± 0.443 log2 fold change.
For the sequence “GGUCACGUCUCAAUCAACUCCUAAGAGGGGGGGAAAACCCCUUUGCCCUCAUUCUCAACAGCUCGCAGUCAAG”, the binding signal stood at 0.335 ± 0.447 log2 fold change.
On to “GGUCACGUCUCAAUCAACUCAAUCGAGGGGGGGAAAACCCCUUUGCCCUCACUUUCAACAGCUCGCAGUCAAG”, for which the binding signal was 0.594 ± 0.435 log2 fold change.
To “GGUCACGUCUCAAUCAACUCCUAAGAGGGGGGGAAAACCCCUUUGCCCUCACCGUCAACAGCUCGCAGUCAAG” belongs 0.325 ± 0.438 log2 fold change.
